# Reference: PubChem BioAssay (NCI)
# Several values for one entry are separate records, joined by “and”; a condition that tells them apart may be missing. Equal entries are not always repeated. This is part of a sample that, as a whole, favours compounds with a hit. Of some 83,000 tested, about 20% had one in any assay.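 Growth was measured after 48 h exposure to one concentration of compound in 96-well plates. Values under 10 count as active.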 Activity calls are given as the source filed them.
# How the values were obtained:
# Assay in all cases: NCI-60 one-dose screen, 48 h (100 = growth as untreated, 0 = no growth, -100 = all killed)
# Details in all cases: 10 µM unless noted
# EKVX NSCLC = system: EKVX NSCLC
# SN12C renal = system: SN12C renal
# UO-31 renal = system: UO-31 renal
# TK-10 renal = system: TK-10 renal
# ACHN renal = system: ACHN renal
# CAKI-1 renal = system: CAKI-1 renal
# A498 renal = system: A498 renal
# HL-60(TB) leukemia = system: HL-60(TB) leukemia
# MOLT-4 leukemia = system: MOLT-4 leukemia
# SR leukemia = system: SR leukemia
# RPMI-8226 leukemia = system: RPMI-8226 leukemia
# OVCAR-8 ovarian = system: OVCAR-8 ovarian
# OVCAR-5 ovarian = system: OVCAR-5 ovarian
# OVCAR-4 ovarian = system: OVCAR-4 ovarian
# SK-OV-3 ovarian = system: SK-OV-3 ovarian
# IGROV1 ovarian = system: IGROV1 ovarian
# OVCAR-3 ovarian = system: OVCAR-3 ovarian
# CCRF-CEM leukemia = system: CCRF-CEM leukemia
# HS 578T breast = system: HS 578T breast
# SK-MEL-2 melanoma = system: SK-MEL-2 melanoma
Compound,growth (EKVX NSCLC),growth (SN12C renal),growth (UO-31 renal),growth (TK-10 renal),growth (ACHN renal),growth (CAKI-1 renal),growth (A498 renal),growth (HL-60(TB) leukemia),growth (MOLT-4 leukemia),growth (SR leukemia),growth (RPMI-8226 leukemia),growth (OVCAR-8 ovarian),growth (OVCAR-5 ovarian),growth (OVCAR-4 ovarian),growth (SK-OV-3 ovarian),growth (IGROV1 ovarian),growth (OVCAR-3 ovarian),growth (CCRF-CEM leukemia),growth (HS 578T breast),growth (SK-MEL-2 melanoma)
Nc1ccc(S(=O)(=O)F)cc1,112% (inactive),105% (inactive),86.3% (inactive),92.7% (inactive),109% (inactive),101% (inactive),94.8% (inactive),91.9% (inactive),93.3% (inactive),84.7% (inactive),98.9% (inactive),107% (inactive),102% (inactive),130% (inactive),105% (inactive),105% (inactive),111% (inactive),–,–,–
O=C1C(=C(O)c2ccccc2)C(=O)c2ccccc21,–,–,–,–,–,–,–,97.6% (inactive),–,–,–,–,–,–,–,–,–,–,–,–
Cc1ccc(C(=O)O[C@H](C(=O)O)[C@H](OC(=O)c2ccc(C)cc2)C(=O)O)cc1,–,102% (inactive),–,105% (inactive),106% (inactive),102% (inactive),120% (inactive),95.4% (inactive),90.9% (inactive),–,106% (inactive),98.8% (inactive),114% (inactive),103% (inactive),96.9% (inactive),103% (inactive),111% (inactive),105% (inactive),128% (inactive),–
O=C(NC(Cl)=C(Cl)Cl)P(=O)(c1ccccc1)c1ccccc1,–,107% (inactive),95.8% (inactive),118% (inactive),112% (inactive),85.7% (inactive),102% (inactive),–,87.1% (inactive),88.3% (inactive),101% (inactive),126% (inactive),105% (inactive),101% (inactive),107% (inactive),95% (inactive),115% (inactive),98.6% (inactive),113% (inactive),–
CNC(=O)O/N=C(\SC)C(=O)N(C)C,112% (inactive),104% (inactive),93.1% (inactive),103% (inactive),101% (inactive),107% (inactive),95.8% (inactive),88.9% (inactive),86.5% (inactive),72.2% (inactive),86% (inactive),97.7% (inactive),101% (inactive),119% (inactive),102% (inactive),110% (inactive),107% (inactive),92.2% (inactive),96.4% (inactive),–
O=C(O)C(Br)CBr (centres undefined),–,98% (inactive),89.4% (inactive),–,97.4% (inactive),101% (inactive),107% (inactive),–,87.7% (inactive),99% (inactive),103% (inactive),92.9% (inactive),117% (inactive),–,101% (inactive),104% (inactive),106% (inactive),96.3% (inactive),111% (inactive),85.1% (inactive)
CC1(C)CN=C(NN=C(/C=C/c2ccc(C(F)(F)F)cc2)/C=C/c2ccc(C(F)(F)F)cc2)NC1,–,-74.3% (active),8.51% (active),-17.9% (active),-84.2% (active),-76.9% (active),2.54% (active),–,-59.1% (active),-57% (active),-26.8% (active),-64% (active),-87.5% (active),-92.3% (active),-7.65% (active),–,-88% (active),-24.9% (active),-38% (active),–
N#CC(C#N)=C(C#N)C#N,–,110% (inactive),90.9% (inactive),–,94.8% (inactive),125% (inactive),110% (inactive),107% (inactive),102% (inactive),105% (inactive),101% (inactive),96% (inactive),101% (inactive),104% (inactive),109% (inactive),108% (inactive),107% (inactive),–,103% (inactive),–
NNC(=S)N/N=C(\C(=O)Nc1cccc(O)c1)C1C(=O)NC(=S)NC1=O,–,–,–,132% [100 µM] (inactive) and 93% [100 µM] (inactive),–,–,–,–,–,–,–,–,–,–,–,–,–,–,–,–
Nc1cccnc1,115% (inactive),102% (inactive),107% (inactive),102% (inactive),113% (inactive),104% (inactive),112% (inactive),106% (inactive),101% (inactive),90.4% (inactive),105% (inactive),104% (inactive),116% (inactive),129% (inactive),105% (inactive),106% (inactive),119% (inactive),98.7% (inactive),–,–
N#Cc1ccc(Cl)cc1,117% (inactive),107% (inactive),94.6% (inactive),60.3% (inactive),102% (inactive),111% (inactive),134% (inactive),83.9% (inactive),–,87% (inactive),106% (inactive),109% (inactive),109% (inactive),115% (inactive),109% (inactive),104% (inactive),114% (inactive),99.5% (inactive),–,–
O=S(=O)(O)c1ccc(Cl)cc1,–,–,–,–,–,–,–,89.1% (inactive),–,–,–,–,–,–,–,–,–,–,–,–
CCOC(=O)c1c(SC)nc(-c2ccc(Cl)cc2)sc1=N,–,–,–,6.59% [100 µM] (active) and 15.8% [100 µM] (inactive),–,–,–,–,–,–,–,–,–,–,–,–,–,–,–,–
O=[N+]([O-])c1c(Cl)cc(Cl)c([N+](=O)[O-])c1Cl,–,108% (inactive),151% (inactive),112% (inactive),103% (inactive),–,111% (inactive),85.2% (inactive),80.8% (inactive),69% (inactive),90.2% (inactive),94.7% (inactive),115% (inactive),112% (inactive),111% (inactive),100% (inactive),78.3% (inactive),53.5% (inactive),109% (inactive),112% (inactive)
